What all share (assay): DAPPL (digital affinity profiling via proximity ligation, sequencing); 10 mM Tris-HCl pH 7.5, 50 mM NaCl, 1 mM DTT, 4% glycerol, room temperature, 30 min; GST-TFs on glutathione beads, 16-mer random dsDNA library, 0.1% formaldehyde crosslink after washing; high values mean tight binding
The target of one experiment is T1, FLI1 (Homo sapiens, UniProt Q01543 1-452).
T1 sequence: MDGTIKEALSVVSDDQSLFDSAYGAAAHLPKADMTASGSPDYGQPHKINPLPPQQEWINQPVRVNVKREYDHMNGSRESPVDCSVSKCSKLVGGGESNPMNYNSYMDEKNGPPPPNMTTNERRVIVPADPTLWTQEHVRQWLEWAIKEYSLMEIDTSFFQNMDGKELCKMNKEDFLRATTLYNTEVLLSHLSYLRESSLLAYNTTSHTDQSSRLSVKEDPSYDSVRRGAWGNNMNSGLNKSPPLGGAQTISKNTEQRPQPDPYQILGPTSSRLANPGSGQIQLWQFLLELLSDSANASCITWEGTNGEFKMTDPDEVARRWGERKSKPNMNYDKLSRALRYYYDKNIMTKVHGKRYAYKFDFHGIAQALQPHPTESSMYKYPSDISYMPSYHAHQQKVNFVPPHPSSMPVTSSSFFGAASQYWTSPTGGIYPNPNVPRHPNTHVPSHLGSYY
As to conditions: protein: recombinant; tags: N-terminal GST; dsDNA, one strand shown. Summed up:
(§1)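 Sequencing on an Illumina NextSeq500 followed washing, crosslinking with 0.1% formaldehyde, proximity ligation (BsaI/T4 ligase, 1 h, 37 °C) and PCR amplification of pools that had been incubated for 30 min at room temperature with 200 nmole of a random double-stranded 16-mer DNA library in Tris/NaCl/DTT/glycerol buffer. Each pool held DNA-barcoded human transcription factors, expressed in yeast as GST fusions and captured on glutathione beads, plus a tag-only sample. Binding signal is a hexamer's read frequency for a factor divided by its frequency in the tag-only sample.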

For a further experiment, the target named is T2, ELK1 (Homo sapiens, UniProt P19419 1-428).
T2 sequence: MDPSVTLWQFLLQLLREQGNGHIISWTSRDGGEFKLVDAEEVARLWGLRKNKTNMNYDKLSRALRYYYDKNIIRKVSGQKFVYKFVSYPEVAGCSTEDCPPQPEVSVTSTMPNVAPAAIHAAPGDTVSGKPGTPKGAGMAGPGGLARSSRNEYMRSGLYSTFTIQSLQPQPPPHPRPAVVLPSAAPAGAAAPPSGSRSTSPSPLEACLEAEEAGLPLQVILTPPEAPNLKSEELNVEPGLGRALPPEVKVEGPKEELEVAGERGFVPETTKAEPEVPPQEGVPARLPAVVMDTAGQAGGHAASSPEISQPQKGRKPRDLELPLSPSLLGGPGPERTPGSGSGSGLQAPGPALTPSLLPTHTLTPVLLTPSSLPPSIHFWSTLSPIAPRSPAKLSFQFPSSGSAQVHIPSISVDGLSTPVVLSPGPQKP
As to conditions: protein: recombinant; tags: N-terminal GST; dsDNA, one strand shown. Summed up:
as §1

For the next experiment, the target named is T3, GABPA (Homo sapiens, UniProt Q06546 1-454).
T3 sequence: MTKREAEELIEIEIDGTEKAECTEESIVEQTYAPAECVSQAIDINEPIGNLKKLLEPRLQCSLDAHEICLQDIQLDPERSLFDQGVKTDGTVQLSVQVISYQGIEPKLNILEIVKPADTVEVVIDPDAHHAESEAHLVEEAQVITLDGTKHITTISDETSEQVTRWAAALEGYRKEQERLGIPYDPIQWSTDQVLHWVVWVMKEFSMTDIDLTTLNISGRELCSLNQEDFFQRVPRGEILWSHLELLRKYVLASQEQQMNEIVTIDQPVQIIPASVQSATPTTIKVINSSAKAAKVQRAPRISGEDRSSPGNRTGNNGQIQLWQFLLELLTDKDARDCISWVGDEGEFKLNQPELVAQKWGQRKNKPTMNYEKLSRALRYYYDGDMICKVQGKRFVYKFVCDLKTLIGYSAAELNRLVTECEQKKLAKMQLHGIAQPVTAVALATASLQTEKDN
As to conditions: protein: recombinant; tags: N-terminal GST; dsDNA, one strand shown. Summed up: as §1

For another experiment, the target named is T4, ERG (Homo sapiens, UniProt P11308 1-479).
T4 sequence: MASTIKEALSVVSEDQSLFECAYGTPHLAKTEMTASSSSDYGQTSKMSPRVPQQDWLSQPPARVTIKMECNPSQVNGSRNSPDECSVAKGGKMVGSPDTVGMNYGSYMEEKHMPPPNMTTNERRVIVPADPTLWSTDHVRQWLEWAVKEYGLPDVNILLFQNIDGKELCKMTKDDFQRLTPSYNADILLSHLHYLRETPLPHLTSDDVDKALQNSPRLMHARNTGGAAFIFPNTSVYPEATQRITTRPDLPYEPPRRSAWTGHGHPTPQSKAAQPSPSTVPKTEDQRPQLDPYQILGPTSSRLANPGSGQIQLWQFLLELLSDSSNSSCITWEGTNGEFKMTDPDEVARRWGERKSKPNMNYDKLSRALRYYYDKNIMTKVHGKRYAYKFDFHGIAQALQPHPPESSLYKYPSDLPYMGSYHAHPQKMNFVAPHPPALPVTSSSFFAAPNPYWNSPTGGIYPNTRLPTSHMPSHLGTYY
As to conditions: protein: recombinant; tags: N-terminal GST; dsDNA, one strand shown. The procedure, abridged: as §1

The target of a further experiment is ELF1 (Homo sapiens, UniProt P32519 1-619). As to conditions: protein: recombinant; tags: N-terminal GST; dsDNA, one strand shown. The procedure, abridged:
as §1

Another experiment has as its target T5, EHF (Homo sapiens, UniProt Q9NZC4 1-300).
T5 sequence: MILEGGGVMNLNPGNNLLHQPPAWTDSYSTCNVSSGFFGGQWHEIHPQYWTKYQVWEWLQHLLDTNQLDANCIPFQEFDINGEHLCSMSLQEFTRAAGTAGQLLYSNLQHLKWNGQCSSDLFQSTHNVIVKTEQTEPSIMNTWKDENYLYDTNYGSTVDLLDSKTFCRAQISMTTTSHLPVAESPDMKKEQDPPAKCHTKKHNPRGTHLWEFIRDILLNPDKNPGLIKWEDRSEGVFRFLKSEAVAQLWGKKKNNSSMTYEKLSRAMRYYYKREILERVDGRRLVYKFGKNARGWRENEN
Particulars: protein: recombinant; tags: N-terminal GST; dsDNA, one strand shown. The procedure, abridged: as §1

Another experiment concerns the target SPI1 (Homo sapiens, UniProt P17947 1-270). Particulars: protein: recombinant; tags: N-terminal GST; dsDNA, one strand shown. Summed up:
as §1

A further experiment concerns the target SPIB (Homo sapiens, UniProt Q01892 1-262). As to conditions: protein: recombinant; tags: N-terminal GST; dsDNA, one strand shown. Summed up:
as §1

A further experiment addresses T6, ELK3 (Homo sapiens, UniProt P41970 1-407).
T6 sequence: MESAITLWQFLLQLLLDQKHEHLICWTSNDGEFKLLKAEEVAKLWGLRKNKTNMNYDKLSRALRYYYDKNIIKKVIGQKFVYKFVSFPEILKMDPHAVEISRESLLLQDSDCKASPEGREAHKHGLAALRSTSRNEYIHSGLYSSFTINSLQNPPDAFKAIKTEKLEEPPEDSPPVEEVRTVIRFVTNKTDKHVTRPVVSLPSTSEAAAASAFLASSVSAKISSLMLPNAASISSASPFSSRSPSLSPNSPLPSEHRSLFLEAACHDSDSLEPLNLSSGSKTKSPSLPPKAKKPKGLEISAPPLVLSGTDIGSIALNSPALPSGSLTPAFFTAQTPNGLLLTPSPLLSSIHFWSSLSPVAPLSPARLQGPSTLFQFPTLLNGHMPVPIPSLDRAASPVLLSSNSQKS
Particulars: protein: recombinant; tags: N-terminal GST; dsDNA, one strand shown. The procedure, abridged: as §1

The target in the next experiment is T7, FEV (Homo sapiens, UniProt Q99581 1-238).
T7 sequence: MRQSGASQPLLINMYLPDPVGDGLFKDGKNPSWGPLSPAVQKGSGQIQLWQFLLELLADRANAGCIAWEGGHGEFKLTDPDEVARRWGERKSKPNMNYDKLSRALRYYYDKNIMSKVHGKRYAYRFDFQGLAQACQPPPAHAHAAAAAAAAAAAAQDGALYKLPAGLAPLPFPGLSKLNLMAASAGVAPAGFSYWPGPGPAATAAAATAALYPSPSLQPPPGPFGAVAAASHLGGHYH
Particulars: protein: recombinant; tags: N-terminal GST; dsDNA, one strand shown. The procedure, abridged:
as §1

The target in a further experiment is ETV5 (Homo sapiens, UniProt P41161 1-510). As to conditions: protein: recombinant; tags: N-terminal GST; dsDNA, one strand shown. The procedure, abridged:
as §1

Another experiment has as its target HSF1 (Homo sapiens, UniProt Q00613 1-529). As to conditions: protein: recombinant; tags: N-terminal GST; chain copies: 3; dsDNA, one strand shown. The procedure, abridged: as §1
A further experiment addresses T8, SPIC (Homo sapiens, UniProt Q8N5J4 1-248).
T8 sequence: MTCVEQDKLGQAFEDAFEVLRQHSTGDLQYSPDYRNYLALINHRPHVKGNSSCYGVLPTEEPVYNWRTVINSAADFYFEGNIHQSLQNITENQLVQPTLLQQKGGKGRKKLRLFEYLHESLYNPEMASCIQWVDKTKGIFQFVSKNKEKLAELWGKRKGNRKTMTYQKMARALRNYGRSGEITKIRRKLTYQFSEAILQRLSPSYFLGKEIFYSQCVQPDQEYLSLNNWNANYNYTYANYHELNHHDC
As to conditions: protein: recombinant; tags: N-terminal GST; dsDNA, one strand shown. Summed up: as §1

For the next experiment, the target named is ELF4 (Homo sapiens, UniProt Q99607 1-663). Particulars: protein: recombinant; tags: N-terminal GST; dsDNA, one strand shown. Summed up: as §1
Sequence of ELF4 (Q99607 whole entry): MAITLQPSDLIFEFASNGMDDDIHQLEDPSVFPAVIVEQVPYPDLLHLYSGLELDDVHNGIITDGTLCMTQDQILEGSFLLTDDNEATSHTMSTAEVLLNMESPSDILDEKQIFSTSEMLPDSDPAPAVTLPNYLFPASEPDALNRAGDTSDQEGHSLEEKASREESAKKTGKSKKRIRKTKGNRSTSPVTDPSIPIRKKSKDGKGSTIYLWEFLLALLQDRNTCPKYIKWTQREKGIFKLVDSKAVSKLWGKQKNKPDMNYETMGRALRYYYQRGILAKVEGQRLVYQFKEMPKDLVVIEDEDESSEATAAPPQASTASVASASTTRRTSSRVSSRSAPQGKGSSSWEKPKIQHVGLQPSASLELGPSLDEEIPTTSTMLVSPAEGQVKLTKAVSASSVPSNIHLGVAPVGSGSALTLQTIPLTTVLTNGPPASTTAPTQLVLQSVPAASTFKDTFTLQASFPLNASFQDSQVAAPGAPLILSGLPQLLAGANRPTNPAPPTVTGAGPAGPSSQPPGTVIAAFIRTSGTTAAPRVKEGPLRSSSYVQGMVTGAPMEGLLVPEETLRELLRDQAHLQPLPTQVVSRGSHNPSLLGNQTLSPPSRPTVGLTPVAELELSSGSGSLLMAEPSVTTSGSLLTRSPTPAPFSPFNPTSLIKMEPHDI
The target of a further experiment is T9, ELK4 (Homo sapiens, UniProt P28324-2 1-405).
T9 sequence: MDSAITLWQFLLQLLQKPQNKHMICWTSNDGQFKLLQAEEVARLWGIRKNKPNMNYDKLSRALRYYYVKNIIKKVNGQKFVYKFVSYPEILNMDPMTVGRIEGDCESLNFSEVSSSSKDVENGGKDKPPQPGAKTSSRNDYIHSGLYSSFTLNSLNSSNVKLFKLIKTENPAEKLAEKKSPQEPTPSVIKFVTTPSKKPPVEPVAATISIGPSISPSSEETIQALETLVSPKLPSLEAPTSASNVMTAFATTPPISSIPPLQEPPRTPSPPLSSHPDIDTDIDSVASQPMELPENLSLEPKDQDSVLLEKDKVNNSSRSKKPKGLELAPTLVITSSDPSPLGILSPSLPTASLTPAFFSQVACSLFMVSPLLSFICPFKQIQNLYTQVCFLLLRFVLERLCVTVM
As to conditions: protein: recombinant; tags: N-terminal GST; dsDNA, one strand shown. The procedure, abridged:
as §1

The target in a further experiment is T10, ETV2 (Homo sapiens, UniProt O00321 1-342).
T10 sequence: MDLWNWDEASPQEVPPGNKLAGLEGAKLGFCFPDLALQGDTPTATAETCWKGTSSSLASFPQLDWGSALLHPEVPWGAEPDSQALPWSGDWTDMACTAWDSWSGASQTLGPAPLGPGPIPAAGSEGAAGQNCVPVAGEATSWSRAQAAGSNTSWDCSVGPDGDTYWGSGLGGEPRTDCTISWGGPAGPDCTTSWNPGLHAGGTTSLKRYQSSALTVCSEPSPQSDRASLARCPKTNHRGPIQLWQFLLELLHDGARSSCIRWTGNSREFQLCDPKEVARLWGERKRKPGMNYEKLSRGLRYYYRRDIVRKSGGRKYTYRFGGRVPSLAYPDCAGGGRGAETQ
Particulars: protein: recombinant; tags: N-terminal GST; dsDNA, one strand shown. The procedure, abridged:
as §1

In another experiment the target is T11, ELF3 (Homo sapiens, UniProt P78545 1-371).
T11 sequence: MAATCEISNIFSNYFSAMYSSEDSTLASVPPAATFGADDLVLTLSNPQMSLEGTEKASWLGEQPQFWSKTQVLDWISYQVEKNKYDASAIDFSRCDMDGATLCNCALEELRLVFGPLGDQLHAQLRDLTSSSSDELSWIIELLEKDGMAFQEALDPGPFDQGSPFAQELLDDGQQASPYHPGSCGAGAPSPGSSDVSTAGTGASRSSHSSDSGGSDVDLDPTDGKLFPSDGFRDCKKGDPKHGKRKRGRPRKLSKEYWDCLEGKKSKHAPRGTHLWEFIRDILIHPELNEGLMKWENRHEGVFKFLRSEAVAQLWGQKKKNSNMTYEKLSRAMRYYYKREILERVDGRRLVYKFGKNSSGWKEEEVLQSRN
Particulars: protein: recombinant; tags: N-terminal GST; dsDNA, one strand shown. The procedure, abridged: as §1

The next experiment addresses ETV1 (Homo sapiens, UniProt P50549 1-477). As to conditions: protein: recombinant; tags: N-terminal GST; dsDNA, one strand shown. The procedure, abridged: as §1

Sequence of ELF1 (P32519 whole entry): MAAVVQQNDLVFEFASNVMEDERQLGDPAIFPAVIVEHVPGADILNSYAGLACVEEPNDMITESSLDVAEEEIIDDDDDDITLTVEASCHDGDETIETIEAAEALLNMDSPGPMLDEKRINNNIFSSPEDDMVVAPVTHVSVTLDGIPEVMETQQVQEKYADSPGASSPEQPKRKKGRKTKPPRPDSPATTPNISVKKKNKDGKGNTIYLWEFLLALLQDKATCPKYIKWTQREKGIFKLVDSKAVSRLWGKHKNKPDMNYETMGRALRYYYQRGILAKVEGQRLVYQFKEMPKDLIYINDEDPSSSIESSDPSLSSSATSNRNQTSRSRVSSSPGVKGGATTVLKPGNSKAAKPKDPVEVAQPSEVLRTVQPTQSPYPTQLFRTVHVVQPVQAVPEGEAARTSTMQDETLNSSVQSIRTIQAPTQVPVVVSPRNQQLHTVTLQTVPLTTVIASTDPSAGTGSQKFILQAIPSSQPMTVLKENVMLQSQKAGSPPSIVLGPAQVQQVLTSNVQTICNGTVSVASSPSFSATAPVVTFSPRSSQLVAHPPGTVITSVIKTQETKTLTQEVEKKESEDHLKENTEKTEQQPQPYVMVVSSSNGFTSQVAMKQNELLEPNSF
Sequence of HSF1 (Q00613 whole entry): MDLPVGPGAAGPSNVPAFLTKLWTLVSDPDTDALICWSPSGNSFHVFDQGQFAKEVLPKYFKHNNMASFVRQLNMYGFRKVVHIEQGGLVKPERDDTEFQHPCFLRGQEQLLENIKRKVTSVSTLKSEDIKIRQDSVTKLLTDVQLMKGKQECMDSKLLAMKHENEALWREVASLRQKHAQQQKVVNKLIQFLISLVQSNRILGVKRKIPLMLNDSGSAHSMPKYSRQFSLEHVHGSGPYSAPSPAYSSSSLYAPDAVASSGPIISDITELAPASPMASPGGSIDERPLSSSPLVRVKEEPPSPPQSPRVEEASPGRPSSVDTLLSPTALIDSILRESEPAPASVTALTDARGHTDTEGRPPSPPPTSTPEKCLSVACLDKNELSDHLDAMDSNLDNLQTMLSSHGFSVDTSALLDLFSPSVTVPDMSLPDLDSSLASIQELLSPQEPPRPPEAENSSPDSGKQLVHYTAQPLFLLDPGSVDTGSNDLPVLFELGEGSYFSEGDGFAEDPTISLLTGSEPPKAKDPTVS
Sequence of SPIB (Q01892 whole entry): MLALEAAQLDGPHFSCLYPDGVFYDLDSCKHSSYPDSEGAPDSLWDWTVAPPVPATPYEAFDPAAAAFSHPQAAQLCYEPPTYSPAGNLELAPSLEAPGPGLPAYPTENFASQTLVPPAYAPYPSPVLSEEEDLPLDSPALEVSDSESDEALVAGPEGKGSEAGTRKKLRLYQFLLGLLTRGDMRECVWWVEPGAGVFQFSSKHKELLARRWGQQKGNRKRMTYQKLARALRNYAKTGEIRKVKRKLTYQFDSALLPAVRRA
Sequence of ETV5 (P41161 whole entry): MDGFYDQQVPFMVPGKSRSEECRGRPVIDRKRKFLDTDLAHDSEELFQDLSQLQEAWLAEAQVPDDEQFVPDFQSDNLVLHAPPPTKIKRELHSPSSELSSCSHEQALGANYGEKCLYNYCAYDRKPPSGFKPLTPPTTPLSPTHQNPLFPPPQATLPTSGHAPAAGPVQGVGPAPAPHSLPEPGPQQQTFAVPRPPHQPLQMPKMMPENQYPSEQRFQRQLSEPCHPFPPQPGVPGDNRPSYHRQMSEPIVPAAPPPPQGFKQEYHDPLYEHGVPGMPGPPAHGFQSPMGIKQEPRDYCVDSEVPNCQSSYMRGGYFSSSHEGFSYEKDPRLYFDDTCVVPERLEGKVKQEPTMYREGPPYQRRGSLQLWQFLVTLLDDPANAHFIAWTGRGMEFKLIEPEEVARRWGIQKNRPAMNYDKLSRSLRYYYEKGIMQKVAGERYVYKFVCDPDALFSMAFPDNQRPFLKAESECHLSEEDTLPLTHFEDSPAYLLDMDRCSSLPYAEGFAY
Sequence of ETV1 (P50549 whole entry): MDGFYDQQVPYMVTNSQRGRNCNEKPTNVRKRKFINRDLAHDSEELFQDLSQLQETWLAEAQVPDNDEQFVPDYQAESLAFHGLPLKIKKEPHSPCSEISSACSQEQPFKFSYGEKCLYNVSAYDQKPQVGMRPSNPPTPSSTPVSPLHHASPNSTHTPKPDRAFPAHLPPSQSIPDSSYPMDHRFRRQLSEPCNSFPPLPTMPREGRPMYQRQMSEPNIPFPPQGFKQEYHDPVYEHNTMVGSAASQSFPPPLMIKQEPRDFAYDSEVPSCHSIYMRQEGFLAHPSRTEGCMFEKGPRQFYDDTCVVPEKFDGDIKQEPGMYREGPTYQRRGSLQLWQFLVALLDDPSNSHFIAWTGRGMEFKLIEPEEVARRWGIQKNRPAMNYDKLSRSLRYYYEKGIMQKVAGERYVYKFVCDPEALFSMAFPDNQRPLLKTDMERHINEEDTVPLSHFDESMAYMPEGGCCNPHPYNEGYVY

With TGGTAC, the binding signal was 1.18 fold enrichment (6-mer frequency, TF over GST control) with FLI1; 1.23 fold enrichment (6-mer frequency, TF over GST control) with ELK1; 1.13 fold enrichment (6-mer frequency, TF over GST control) with GABPA; 1.15 fold enrichment (6-mer frequency, TF over GST control) with ERG; 1.17 fold enrichment (6-mer frequency, TF over GST control) in the experiment with ELF1; 1.13 fold enrichment (6-mer frequency, TF over GST control) in the experiment with EHF. Also, the binding signal with SPI1 was 1.12 fold enrichment (6-mer frequency, TF over GST control); in the experiment with SPIB, 1.27 fold enrichment (6-mer frequency, TF over GST control); with ELK3 it was 1.07 fold enrichment (6-mer frequency, TF over GST control); in the experiment with FEV, 1.07 fold enrichment (6-mer frequency, TF over GST control); with ETV5 it was 1.2 fold enrichment (6-mer frequency, TF over GST control); with HSF1, 1.04 fold enrichment (6-mer frequency, TF over GST control). In addition, the binding signal with SPIC was 1.14 fold enrichment (6-mer frequency, TF over GST control); with ELF4, 1.08 fold enrichment (6-mer frequency, TF over GST control); in the experiment with ELK4 it was 1.11 fold enrichment (6-mer frequency, TF over GST control); with ETV2, 1.15 fold enrichment (6-mer frequency, TF over GST control); with ELF3, 1.07 fold enrichment (6-mer frequency, TF over GST control); with ETV1, 1.19 fold enrichment (6-mer frequency, TF over GST control).

The values are drawn from paper PMC7862700, “An all-to-all approach to the identification of sequence-specific readers for epigenetic DNA modifications on cytosine”.
